# Experimental data taken from ChEMBL document CHEMBL3433997, “St. Jude Leishmania screening dataset” (2016).
# Several values for one entry are separate records, joined by “and”; a condition that tells them apart may be missing. Equal entries are not always repeated.
# Target: Solute carrier family 2, facilitated glucose transporter member 1 (Homo sapiens) (UniProt P11166)
# Test: ST_JUDE_LEISH: Cytotoxicity at 2uM final concentration against transgenic Leishmania Mexicana promastigotes LmGLUT1 that are glucose transport deficient and complemented with the human glucose transporter GLUT1. Activity is measured by DNA content using SYBR green in vitro
# Type: functional
# Sequence of Solute carrier family 2, facilitated glucose transporter member 1 (Homo sapiens) (P11166 whole entry): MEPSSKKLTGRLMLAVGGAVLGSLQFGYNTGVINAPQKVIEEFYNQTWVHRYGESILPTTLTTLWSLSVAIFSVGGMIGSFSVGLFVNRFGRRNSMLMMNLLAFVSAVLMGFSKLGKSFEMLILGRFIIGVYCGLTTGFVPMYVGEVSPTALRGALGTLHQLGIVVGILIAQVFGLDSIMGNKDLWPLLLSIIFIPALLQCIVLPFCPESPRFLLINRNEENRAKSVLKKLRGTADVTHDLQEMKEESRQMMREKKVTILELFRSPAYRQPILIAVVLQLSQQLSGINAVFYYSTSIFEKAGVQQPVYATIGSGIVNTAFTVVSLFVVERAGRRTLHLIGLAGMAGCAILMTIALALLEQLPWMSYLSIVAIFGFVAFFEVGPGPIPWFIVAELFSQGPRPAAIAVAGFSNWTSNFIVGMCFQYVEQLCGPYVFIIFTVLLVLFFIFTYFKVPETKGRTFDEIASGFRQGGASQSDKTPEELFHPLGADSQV
row,SMILES,inhibition
1,O=C(/C=C/c1ccc(Cl)c(Cl)c1)N1CCC(CN2CCC(c3c[nH]c4ccccc34)C(O)C2)CC1 (centres undefined),7.48%
2,O=C(C=Cc1ccccc1Br)NC1CCC(CN2CCC(c3c[nH]c4ccccc34)CC2)CC1 (centres undefined),9.4% and 3.03%
3,Cc1ccc(CC(C)NCC(O)c2cccc(C(F)(F)F)c2)cc1F (centres undefined),6.67%
4,COc1ccc(CCNCc2ccc3nc(N)c(C)cc3c2)cc1,0.92%
5,CNCCN(C)C(=O)Oc1c(Br)c(C)nc(C)c1-c1ccc(Oc2ccc(OC(F)(F)F)cc2)cc1,2.73%
6,Cc1ccc(C(=O)Nc2ccnc(N(C)C3CCN(Cc4cccc(O)c4)CC3)c2)cn1,3.48%
7,COc1ccc(CC(C)NCC(O)c2cccc(Cl)c2F)cc1 (centres undefined),1.96%
8,Cc1cc(N(C)C2CCN(C)CC2)nc(Nc2ccc(Cl)cc2)n1,2.63%
9,O=C(/C=C/c1ccsc1)NC1CCC(CN2CCC(c3c[nH]c4ccccc34)CC2)CC1 (centres undefined),1.44%
10,CC[C@H]1CN2CC[C@H]1C[C@H]2[C@H](O)c1cc(/C=C/c2ccccc2)nc2ccc(OC)cc12,0.9%
11,COc1ccc2[nH]cc(C3=CCN(Cc4ccccc4)CC3)c2c1,3.41%
12,N#Cc1c(Cl)cccc1Oc1ccc(S(=O)(=O)NC2CCC(CN3CCC(c4c[nH]c5ccccc45)CC3)CC2)cc1 (centres undefined),0.9% and 1.4%
13,C[C@@H](CC1CCCCC1)NCc1ccccc1O,4.7%
14,CC[C@H]1CN2CC[C@H]1C[C@H]2[C@H](O)c1cc(/C=C/c2ccc(F)cc2)nc2ccc(OC)cc12,4.05%
15,COc1ccc2[nH]cc(C3=CCN(CC4CC4C(=O)c4ccccc4)CC3)c2n1 (centres undefined),12.6%
16,CC[C@H]1CN2CC[C@@H]1C[C@H]2[C@H](O)c1cc(-c2ccc(F)cc2)nc2ccc(O)cc12,-0.76%
17,COC(=O)c1ccc(CC(C)NCC(O)c2ccc3ccc4ccccc4c3c2)cc1 (centres undefined),3.1%
18,c1ccc2c(NCCCCCCCCCNc3c4ccccc4nc4ccccc34)c3ccccc3nc2c1,3.03%
19,CC[C@H]1CN2CC[C@@H]1C[C@H]2[C@H](O)c1cc(N2CCC(c3ccccc3)CC2)nc2ccc(OC)cc12,8.84%
20,O=C(COc1ccc(Cl)cc1)N1CCC(CN2CCC(c3c[nH]c4ccccc34)CC2)CC1,-2.1%

row,SMILES,inhibition
1,COc1ccc2nc(-c3ccc(F)cc3)cc([C@@H](O)[C@@H]3C[C@@H]4CCN3CC4C=NO)c2c1 (some centres undefined),4.55%
2,CS(=O)(=O)Nc1ccc2[nH]cc(C3CC4CCC(C3)N4CC3CCC(NC(=O)/C=C/c4ccc(Cl)c(Cl)c4)CC3)c2c1 (centres undefined),5.91%
3,CC[C@H]1CN2CC[C@H]1C[C@H]2[C@H](O)c1cc(N2CCC3CCCCC3C2)nc2ccc(OC)cc12 (some centres undefined),3.3%
4,CC1=C(C(=O)NC2CCC(CN3CCC(c4c[nH]c5ccccc45)CC3)CC2)Cc2ccccc21 (centres undefined),-3.48% and -2.8%
5,COCCNCc1cccc(-c2ccc(CN(C(=O)NC3CCCCC3)C3CCN(Cc4ccccc4)CC3)cc2)c1,7.28%
6,CCC(C)CN1CCC(N(C)c2cc(NC(=O)c3ccc(F)cc3)ccn2)CC1 (centres undefined),-0.37%
7,CC[C@H]1CN2CC[C@H]1C[C@@H]2[C@H](O)c1ccnc2ccc(O)cc12,-0.84%
8,CC[C@H]1CN2CC[C@H]1C[C@H]2[C@H](O)c1ccnc2ccc(OC)cc12,-0.16%
9,CCCCCCc1cc(O)c2c3c(c(=O)oc2c1)CCN(C)C3,7.26%
10,CC[C@H]1CN2CC[C@H]1C[C@H]2[C@H](O)c1cc(N2CCCC2)nc2ccc(OC)cc12,-0.2%
11,CC(=O)C1(c2ccccc2)CCN(CCC2(c3ccc(Cl)c(Cl)c3)CN(C(=O)C3CCCC3)CCO2)CC1 (centres undefined),4.09%
12,O=C1Nc2cccc3c2C1(CCCCN1CC=C(c2c[nH]c4ncccc24)CC1)CCC3 (centres undefined),5.83%
13,CC(C)(C)c1cc(/C=C/C(=O)NC2CCC(CN3CCC(c4c[nH]c5ccccc45)CC3)CC2)cc(C(C)(C)C)c1O (centres undefined),2.87% and 2.94%
14,CC(C)CNCc1cccc(-c2ccc(CN(C(=O)Nc3ccccc3)C3CCN(Cc4ccccc4)CC3)cc2)c1,2.16%
15,Cc1ccc(CC(C)NCC(O)c2cccc(Br)c2)cc1 (centres undefined),1.02%
16,CNCCN(C)C(=O)Oc1c(Cl)c(C)nc(C)c1-c1ccc(Oc2ccc(OC(F)(F)F)cc2)cc1,4.11%
17,CC(=O)C1(c2ccccc2)CCN(CCC2(c3ccc(Cl)c(Cl)c3)CN(C(=O)Nc3cc(F)cc(F)c3)CCO2)CC1 (centres undefined),2.31%
18,O=C(/C=C/c1ccc(Cl)c(Cl)c1)N1CCC(CN2CCC(c3cn(CC(=O)N4CCCCC4)c4ccccc34)CC2)CC1,2.63%
19,Cn1nc(C(F)(F)F)cc1-c1ccc(C(=O)NC2CCC(CN3CCC(c4c[nH]c5ccccc45)CC3)CC2)s1 (centres undefined),6.48%
